Measured values: PubChem BioAssay (NCI)
The panel holds about 83,000 compounds, 20% with a hit somewhere; the sample as a whole holds those more often.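 How to read the values: 0–100, growth inhibition (40 = 60% inhibited); 0, no net growth; -100 to 0, cell death (-40 = 40% of starting cells died; -100 = all dead).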 A number with no mark means an inactive call. Active and inactive are the calls of the source.

What follows are compounds tested on OVCAR-5 ovarian (assay: NCI-60 one-dose screen, 48 h (100 = growth as untreated, 0 = no growth, -100 = all killed)). Conditions: 10 µM.
Method: Growth inhibition of the OVCAR-5 human tumor cell line is measured as a screen for anti-cancer activity. Cells are grown in 96 well plates and exposed to the test compound for 48 hours. Compounds are tested at a single concentration, which is 10^-5 M for most compounds. The reported endpoint is percent growth (GI% or GIPRCNT), where numbers from 0 - 100% represent growth inhibition, and numbers from -100% - 0 represent cell death. For example, a value of 40 represents 60% growth inhibition. A value of 0 means no net growth occurred over the course of the experiment. A value of -40 indicates 40% of cells at the beginning of the experiment died by the end of the experiment. A value of -100 means all cells are dead at the end of the experiment.
NCI-60 Human Tumor Cell Lines Screen was performed using the standard one-dose NCI protocol, which is described in more detail at https://dtp.cancer.gov/discovery_development/nci-60/default.htm.
Compounds with GIPRCNT values below 10 were considered active. Activity score was based on GIPRCNT using the following formula: […]
Score is 0 for GIPRCNT values of 100 or above, 50 for GIPRCNT values of 0, and 100 for GIPRCNT values of -100.

Structure (SMILES) | growth
CC(=O)CS(C)(=O)=O | 102%
C=CCNC(=S)NN | 69.7%
COc1ccc(C(C)=O)cc1N1C(=O)C2C(C1=O)C1(c3ccccc3)C(=O)C2(c2ccccc2)C(c2ccc(C)cc2)=C1c1ccc(C)cc1 (stereo not given) | 55.7%
CCCCCC(CCC)COC(=O)c1ccc(OC)cc1 (stereo not given) | 102%
Cc1ccc(NC(=O)/C=N/O)cc1C | 96.9%
CCc1ccc(-c2nnc(COc3ccc(-c4nc5ccc(C)cc5[nH]4)cc3OC)o2)cc1 | 92.4%
CCc1ccc(Nc2cc(C)nc3nc(C)nn23)cc1 | 26.4%
CC1(C)CNC(=O)N1 | 108%
O=C(/C=C/c1nnc2n(Cc3ccccc3)c(=O)c3c4c(sc3n12)CCCC4)c1ccccc1 | 115%
O=S(=O)(NCCO)c1ccc(OCCOc2ccc(S(=O)(=O)NCCO)cc2)cc1 | 99.2%
CC(C)c1[nH]nc2c(NCc3ccc(-c4ccccn4)cc3)nc(SCCN)nc12 | 13.6%
CCN1CCN(c2ccc(Nc3ncnc4c3nnn4CCc3cc(OC)cc(OC)c3)cc2)CC1 | 86.7%
C[C@@H]1C(=O)N(C[C@H](Cc2ccccc2)NC(=O)OCc2ccccc2)[C@]1(Cc1ccccc1)C(=O)OCc1ccccc1 | 65.8%
O=C(OCC1OC(n2cc(C(F)(F)F)c(=O)[nH]c2=O)CC1OC(=O)c1ccc([N+](=O)[O-])cc1)c1ccc([N+](=O)[O-])cc1 (stereo not given) | 82.9%
CCOC(=S)Sc1ccc([N+](=O)[O-])cc1[N+](=O)[O-] | 99.2%
O=c1oc2c3ccc4cnccc4c3[nH]c2c2ccccc12 | 46.8%
C/C(=N/NC(=O)c1sc(=S)n(C)c1N)c1cc2cc(Cl)ccc2o1 | 101%
CCN(CCCNC(=O)Cc1cc(=O)oc2cc(N(C)C)ccc12)CCNc1ccnc2cc(Cl)ccc12 | 109%
CCN1CCN(c2nc(NNC(=O)c3cccc(OC)c3)nc(N3CCN(C(c4ccccc4)c4ccccc4)CC3)n2)CC1 | 101%
O=C(/C=C/c1ccc(Cl)cc1)c1ccc(Br)cc1 | 91.8%

Structure (SMILES) | growth
COC(=O)[C@]12CC[C@@H](C)[C@H](C)[C@@H]1C1=CC[C@@H]3[C@@]4(C)CC(=O)[C@H](O)[C@@](C)(CO)[C@@H]4C(=O)C[C@@]3(C)[C@]1(C)CC2 | 50.7%
CCOC(=O)c1cc2c(n1Cc1cccc(OC)c1)-c1oncc1CC2 | 73%
COc1ccc(/C(CS(=O)(=O)c2ccccc2)=N\O)cc1 | 104%
CNCCCNCCCN1C(=O)c2ccc3c4c(ccc(c24)C1=O)C(=O)N(CCCNCc1ccccc1OC)C3=O | 5.23% (active)
C/C(=N\NC(=S)N1CCCC1)c1ccccn1 | 40.3%
O=C1c2cc(Cl)ccc2-c2c(O)cc(Cl)cc21 | 101%
COc1ccc(-c2csc(NC(=O)CO[N+](=O)[O-])n2)cc1 | 113%
COc1ccc2c(c1)/C(=C/c1cc(OC)c(OC)c(OC)c1)C(=O)N2C | 66.4%
Cc1ccc(C(=O)O)c(N)c1C | 106%
Cc1ccc(/C(CS(=O)(=O)c2ccc(C)cc2)=N\O)cc1 | 90.9%
Oc1[nH]c2ccccc2c1/C=c1/cc2c(c(-c3ccc(C(F)(F)F)cc3)n1)=Nc1ccccc1-2 | 70.5%
CNC(=O)c1cc(Oc2ccc(NC(=O)Nc3ccc(Cl)c(OC4CCCCC4)c3)c(F)c2)ccn1 | 88.8%
COc1cc(C2C=C(c3ccc(Cl)cc3)N=C3SC(C)=CN32)cc(OC)c1OC (stereo not given) | 85.2%
CC(=O)Nc1ccc(Sc2ccc(NC(C)=O)cc2)cc1 | 95.8%
N#C/C(=C/c1cc([N+](=O)[O-])ccc1Cl)C(N)=O | 107%
COc1ccc(-n2nnc3c(sc4ccccc43)c2=O)cc1 | 80.2%
COc1cc(C2C(C#N)=C(c3c[nH]c4ccccc34)Nc3nc(N)[nH]c(=O)c32)cc(OC)c1OC (stereo not given) | 96.8%
CCCCn1c(=O)[nH]c(N)c(C(c2ccc(Cl)cc2)c2c(N)[nH]c(=O)n(CCCC)c2=O)c1=O | 87.8%
COC(=O)CCCCCCCCC(C)c1ccc(C(C)=O)cc1 (stereo not given) | 98.4%
COc1ccc(-c2nc(-c3nc4ccc(C)cc4[nH]3)c3ccccn23)cc1 | 88.5%
